# Assay outcomes deposited in PubChem BioAssay by National Center for Advancing Translational Sciences (NCATS).
# BLM helicase inh: Bloom syndrome helicase (human) inhibition; P54132; recombinant BLM DNA unwinding, fluorescence dequenching; Potency, µM (titrated, usually from 56.1 µM), inactives show top-dose activity change, negative = inhibition, actives largely listed as inhibitors; 350,000 compounds, 0.2% hits;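 note: plate controls were vehicle for no effect and no enzyme for full effect; nearly all actives have a fitted effect of over 35% in size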
# Target sequence (P54132 whole entry, looked up): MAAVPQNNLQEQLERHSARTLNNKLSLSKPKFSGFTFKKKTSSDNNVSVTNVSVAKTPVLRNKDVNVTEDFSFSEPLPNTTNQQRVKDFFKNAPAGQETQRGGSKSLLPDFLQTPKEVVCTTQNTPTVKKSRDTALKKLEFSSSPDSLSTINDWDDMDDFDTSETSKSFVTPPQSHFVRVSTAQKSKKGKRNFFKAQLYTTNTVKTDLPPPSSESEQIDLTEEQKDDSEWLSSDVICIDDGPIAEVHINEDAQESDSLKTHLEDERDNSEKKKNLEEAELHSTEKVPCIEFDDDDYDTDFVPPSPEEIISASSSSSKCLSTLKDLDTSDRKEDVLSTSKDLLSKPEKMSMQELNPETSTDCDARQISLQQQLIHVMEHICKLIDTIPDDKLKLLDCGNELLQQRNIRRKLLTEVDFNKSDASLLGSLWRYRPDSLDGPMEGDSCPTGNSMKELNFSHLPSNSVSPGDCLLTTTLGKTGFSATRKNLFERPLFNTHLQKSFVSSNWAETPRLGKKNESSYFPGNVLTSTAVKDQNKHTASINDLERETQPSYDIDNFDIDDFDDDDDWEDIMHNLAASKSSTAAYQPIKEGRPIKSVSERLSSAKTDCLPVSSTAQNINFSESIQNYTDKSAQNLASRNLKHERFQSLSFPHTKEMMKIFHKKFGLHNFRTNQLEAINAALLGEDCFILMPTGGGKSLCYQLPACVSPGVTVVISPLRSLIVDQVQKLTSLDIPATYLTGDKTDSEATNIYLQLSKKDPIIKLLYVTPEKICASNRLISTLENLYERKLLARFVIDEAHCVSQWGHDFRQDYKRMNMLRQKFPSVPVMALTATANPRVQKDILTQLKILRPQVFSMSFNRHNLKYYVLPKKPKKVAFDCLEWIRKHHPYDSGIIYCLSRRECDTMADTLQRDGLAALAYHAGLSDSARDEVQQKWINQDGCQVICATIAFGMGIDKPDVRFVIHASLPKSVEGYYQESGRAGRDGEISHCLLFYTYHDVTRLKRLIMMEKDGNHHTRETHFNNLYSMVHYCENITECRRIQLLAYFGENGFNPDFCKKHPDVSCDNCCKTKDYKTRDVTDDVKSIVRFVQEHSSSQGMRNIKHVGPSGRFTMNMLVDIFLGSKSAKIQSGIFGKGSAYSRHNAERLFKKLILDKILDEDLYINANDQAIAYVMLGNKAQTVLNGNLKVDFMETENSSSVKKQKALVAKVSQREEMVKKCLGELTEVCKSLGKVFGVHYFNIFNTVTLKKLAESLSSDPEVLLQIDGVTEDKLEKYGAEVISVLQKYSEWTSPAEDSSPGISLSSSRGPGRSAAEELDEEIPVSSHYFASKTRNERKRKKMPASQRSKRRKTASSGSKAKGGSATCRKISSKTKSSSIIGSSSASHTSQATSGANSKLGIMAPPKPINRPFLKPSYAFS
# FEN1 inh-1: inhibitors of human flap endonuclease 1. AID 588795. P39748. 390,000 compounds, 0.35% hits. Recombinant FEN1 flap cleavage, fluorescence, 15 min. Potency, µM (top dose mostly 114 µM), without a hit: at the highest dose activity change, negative = inhibition, actives largely listed as inhibitors; note: % is set by controls: 0 for no effect and ±100 for the full control effect; nearly all actives have a fitted effect of over 65% in size
#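 FEN1 at 10 nM, compound pretreatment for 15 min (room temperature), 50 nM final substrate to initiate; endpoint reads at 0 and 15 min; DMSO-only plates used as vehicle background.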
# WRN inhibitor: inhibitors of human WRN helicase. WRN helicase unwinding, fluorescent forked duplex, kinetic. Potency, µM (series often up to 114 µM), inactives show top-dose activity change, negative = inhibition, hits mostly inhibitors. 360,000 compounds, 0.46% hits. AID 651768; note: % is set by controls: 0 for no effect and ±100 for the full control effect; nearly all actives have a fitted effect of over 55% in size
#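 Fluorescence dequenching readout, ex 525 nm/em 598 nm, kinetic mode: forked duplex DNA (100 nM final) with adjacent fluorophore and quencher unwound by WRN (20 nM final) with 2 mM ATP. Compound preincubation 15 min, room temperature.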
# APE1 inh: APE1 (human) endonuclease inhibition | AID 2517 | 350,000 compounds, 0.35% hits | Potency, µM (highest dose often 65.8 µM), without a hit: top-dose activity change, negative = inhibition, most hits filed as inhibitors | recombinant APE1, TAMRA/BHQ-2 abasic DNA cleavage fluorescence | P27695;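 note: plate controls were vehicle for no effect and reference inhibitor for full effect; nearly all actives have a fitted effect of over 55% in size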
#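 Measures dequenching upon AP-site incision of a 5'-TAMRA/3'-BHQ-2 THF-containing duplex, 50 nM; human APE1 0.75 nM after 15 min room-temperature exposure to compound; kinetic three-point read at one-minute spacing.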
# RECQ1 helicase: blocks DNA unwinding by human RECQ1; RECQ1 DNA unwinding, red fluorescence kinetic read; Potency, µM (doses to about 57.3 µM), for inactives: top-dose activity, negative = inhibition, usual class: inhibitors; P46063; AID 2549; 240,000 compounds, 0.54% hits;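 note: plate controls were vehicle for no effect and no enzyme for full effect; nearly all actives have a fitted effect of over 30% in size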
#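 50 nM RECQ1T1 preincubated 15 min with compound in Tris pH 8.0 buffer with MgCl2, DTT, Tween-20 and 2.5 ug/ml poly(dI-dC); started with 200 nM TAMRA/BHQ-2 forked duplex and 2 mM ATP. Unwinding read as fluorescence (525/598 nm), two reads 2 h apart.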
# FEN1 inh-2: confirmation of human FEN1 inhibitors. shares compounds with FEN1 inh-1. FEN1 flap cleavage, TAMRA/BHQ2 fluorogenic DNA substrate. Potency, µM, actives largely listed as inhibitors. 880 compounds, 79% hits; note: nearly all actives have a fitted effect of over 60% in size
# Active calls of the source: *; i = inactive; ? = inconclusive; . = not tested or not shown; [ ] = dose if it differs, or a comment. An excerpt weighted towards active compounds, which were near 0.87% of everything screened. Calls come from the whole dose curve; as a rule, active = well fitted curve in the direction sought with a large enough effect; inconclusive = small, poorly fitted or top-dose-only effect, or another doubt; inactive = no such curve, though single readings can be large; an effect the other way counts as inactive or inconclusive. Potency is the fitted concentration of half-maximal effect.
SMILES,BLM helicase inh,FEN1 inh-1,WRN inhibitor,APE1 inh,RECQ1 helicase,FEN1 inh-2
COC(=O)c1scc(-c2ccc(C)cc2)c1S(=O)(=O)N1CCN(c2ccccc2F)CC1,-9.9%,-1.5%,.,.,.,.
O=C1Nc2ccccc2C1C(C[N+](=O)[O-])c1ccccn1 (centres undefined),-10.2%,?,-3.1%[11.6 µM],-7.7%,.,9.53*
OCc1cccc(-c2noc(-c3ccccc3F)n2)c1,.,.,.,56.9%,.,.
CC[n+]1ccccc1/C=C1\Sc2ccc(C)cc2N1C,-1.9%,4.3%,-18.1%,-0.8%,.,.
Cc1ccccc1NC(=O)CN1C(=O)S/C(=C\c2ccc(-c3cc(C(=O)O)ccc3C)o2)C1=O,-6.7%,?,?,?,i,.
COc1ccc(/C=N/NC(=O)c2[nH]c3ccc(Cl)cc3c2-c2ccccc2)c(C(=O)O)c1OC,-7.4%,?,?,-4.0%,.,37.9*
O=C(COC(=O)c1ccc([N+](=O)[O-])o1)Nc1ccc2c(c1)OCO2,.,?,-15.9%,-37.2%,.,19*
CCN=c1scc(C)n1/N=C/c1ccc(O)c(O)c1O,-18.8%,?,22.4µM*,?,25.1µM*,?
CN(CC(=O)O)c1ccc(/C=C/c2ccnc3ccccc23)cc1,.,-1.5%,.,.,.,.
Oc1ccc(CN2CCN(c3ccccc3)CC2)c2cccnc12,4.4%,-32.9%,7.7%,8.3%,-16.1%,.
O=C(CC1SC(=O)N(c2ccccc2)C1=O)Nc1ccc(Br)cc1 (centres undefined),-10.6%,-2.9%,?,5.2%,i,.
COc1cc(/C=C/C=C2/CC/C(=C/C=C/c3ccc(O)c(OC)c3)C2=O)ccc1O,.,39.8µM*,39.8µM*,.,.,42.6*
COC(=O)c1sc2cccc(F)c2c1S(=O)(=O)N1CCN(c2ccc(F)cc2)CC1,-6.3%,-3.2%,.,.,.,.
O=C(OCc1nnc(-c2ccccc2)o1)c1ccc([N+](=O)[O-])s1,.,?,30.6%,?,.,4.78*
CCOC(=O)c1cc(OCc2csc(-c3ccccc3)n2)cc(C(=O)OCC)c1,.,1.7%,.,.,.,.
CN(Cc1ccccc1)c1nc2c(S(=O)(=O)c3cccc(Cl)c3)nnn2c2ccsc12,0.7%,1.8%,.,.,.,.
O=C(Nc1ccc2ccccc2c1)c1nc(S(=O)(=O)Cc2ccccc2F)ncc1Cl,.,-18.8%,.,.,.,.
Cn1cncc1CNc1ncnc2ccc(-c3ccc4c(c3)OCO4)cc12,.,.,.,.,.,?
COc1ccc(N)c2c1C(=O)c1ccccc1C2=O,-24.9%,?,20µM*,?,-22.9%,75.7*
N[C@@H](CCC(=O)N[C@@H](CSN=O)C(=O)NCC(=O)O)C(=O)O,.,8.9%,-6.8%,-0.4%,.,.
Cc1cc(C)cc(OCC(O)CN2CCC(CN3C(=O)c4cccc5cccc(c45)C3=O)CC2)c1 (centres undefined),-3.4%,?,37.4%,0.2%,0.0%,?
CCCC(=O)NC(c1ccco1)c1cc(Cl)c2cccnc2c1O (centres undefined),-5.0%,?,6.3%,-1.9%,4.4%,.
CC1=NOC(=O)/C1=C/c1ccc(O)cc1,-1.8%,8.1%,?,-2.6%,i,.
Cc1csc(N=Cc2ccc([N+](=O)[O-])o2)n1,.,.,?,.,.,30.1*
COc1cc(/C=N/Nc2ccccc2[N+](=O)[O-])ccc1OC(=O)c1ccccc1F,0.3%,14.4%,-5.1%,2.1%,i,.
SMILES,BLM helicase inh,FEN1 inh-1,WRN inhibitor,APE1 inh,RECQ1 helicase,FEN1 inh-2
Cc1ccc(CNc2cc(C)nc3nc(-c4cccc(C)c4)nn23)cc1,-1.8%,?,.,.,.,.
O=C(Nc1ccc(Br)cc1)c1cnn2c1NC(=C1CC1)C=C2C(F)F,.,.,.,15.6%,.,.
Cc1cc(C)c(S(=O)(=O)/N=C2/C=C(Sc3ncn[nH]3)C(=O)c3ccccc32)cc1C,10µM*,50.1µM*,22.4µM*,?,11.1%,33.8*
COc1ccc(Nc2c3ccccc3nc3ccccc23)cc1,-6.8%,?,?,-35.0%,.,30.1*
CCCc1cc(=O)oc2cc(OCC(=O)Nc3ccc(S(N)(=O)=O)cc3)ccc12,?,?,?,?,.,67.5*
O=C(CSc1nnc(SCc2ccccc2)s1)N/N=C/c1ccc(C(=O)O)cc1,-3.0%,1.9%,-9.2%,-2.9%,-1.5%,.
COc1cc(OC)cc(C(=O)NCc2ccc3c(c2)cc(C)n3C)c1,-0.5%,-1.0%,-5.2%,-6.5%,?,.
CCOc1c2c(c(-c3ccc4c(c3)OCO4)c3cc(OC)c(OC)cc13)C(=O)OC2,.,-0.7%,.,.,.,.
CCN(CC)c1ccc2nc3ccc(N)cc3[n+](-c3ccccc3)c2c1,.,44.7µM*,4.74µM*,23.8µM*,.,47.8*
CNc1ccccc1C(C)(C)c1cc(-c2cccc([N+](=O)[O-])c2)no1,-7.4%,-22.8%,-11.7%,14.3%,-8.2%,.
O=C1Nc2ccccc2C1Cc1ccccn1 (centres undefined),-8.4%,0.4%,2.9%,3.1%,-7.1%,.
COc1ccc(Nc2nc(N3CCCC3)c3ccccc3n2)cc1,-8.3%,?,?,-2.8%,-20.1%,33.8*
CN(C)/[N+]([O-])=N/Oc1ccc([N+](=O)[O-])cn1,.,2.0%,.,.,.,.
CC1=CC2=NC(=O)/C(=C\c3ccc(-c4cccc(Cl)c4)o3)C(=N)N2O1,-14.9%,2.9%,-26.5%,-0.7%,-3.4%,.
Cc1ccc2c(Sc3ccc(Cl)cc3)c(C(=O)N3CCC(C)CC3)[nH]c2c1,1.2%,15.1%,.,.,.,.
COc1cc(/C=N/NC(=O)c2cccc(C(=O)N/N=C/c3ccc(O)c(OC)c3)n2)ccc1O,-18.0%,?,?,-34.4%,.,1.35*
O=C1c2ccccc2C(=O)c2c(O)c(O)cc(O)c21,52.5%,?,249.0%,18.9µM*,6.31µM*,37.9*
Cc1cccc(-n2c3nc(=O)[nH]c(=O)c-3cc3cc([N+](=O)[O-])ccc32)c1,2.5%,?,-34.8%,11.7%,-16.1%,.
CC(C)c1ccc(NC(=O)C2CCCN(S(=O)(=O)c3cccc4nsnc34)C2)cc1 (centres undefined),-6.4%,-11.4%,.,.,.,.
COc1ccccc1-[n+]1c(C)cc(/C=C2\Sc3ccccc3N2C)cc1C,10.3%,?,?,-10.8%,i,37.9*
O=C(C[C@H]1C/C=C\C[C@H](NC(=O)OCC2c3ccccc3-c3ccccc32)C(=O)OC[C@H]2CCCN2C1=O)NCCO,.,-13.5%,-9.1%,?,.,.
